About 2,000 (36%) of roughly 5,500 compounds were called active. Inconclusive results (about 18%) are left out. Cut-off read from the data, not from the text of the source: active = normalized growth mostly below about 0.91 (no sharp cut-off); inconclusive = no clear call, values can overlap the other calls; inactive = mostly above about 0.92. The list shows a part of the results.
Test: chemical genetic growth profiling, strain panel (AID 1159580);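 note: tested at 20 µM; growth read once vehicle control cultures reached saturation at 30 °C; 1 = growth at the plate median or of vehicle wells; lower values mean less growth of the strain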
Conditions: S. cerevisiae deletion strains, growth OD
[1] = locus YAL021C, strain ccr4, hits give low values
[2] = locus YAL026C, strain drs2, hits give low values
[3] = locus YAL030W, strain snc1, hits give low values
[4] = locus YBL061C, strain skt5, hits give low values
[5] = locus YBR009C, strain hhf1, hits give low values
[6] = locus YBR023C, strain chs3, hits give low values
[7] = locus YBR171W, strain sec66, hits give low values
[8] = locus YBR231C, strain swc5, hits give low values
[9] = locus YBR279W, strain paf1, hits give low values
[10] = locus YCL011C, strain gbp2, hits give low values
[11] = locus YCL016C, strain dcc1, hits give low values
[12] = locus YCL061C, strain MRC1, hits give low values
[13] = locus YCL069W, strain vba3, hits give low values
[14] = locus YCR088W, strain abp1, hits give low values
[15] = locus YDL005C, strain med2, hits give low values
[16] = locus YDL040C, strain nat1, hits give low values
[17] = locus YDR001C, strain nth1, hits give low values
[18] = locus YDR069C, strain doa4, hits give low values
[19] = locus YDR137W, strain rgp1, hits give low values
[20] = locus YDR159W, strain sac3, hits give low values
[21] = locus YDR297W, strain sur2, hits give low values
[22] = locus YDR334W, strain swr1, hits give low values
[23] = locus YDR335W, strain msn5, hits give low values
[24] = locus YDR392W, strain spt3, hits give low values
[25] = locus YEL003W, strain gim4, hits give low values
[26] = locus YEL037C, strain rad23, hits give low values
[27] = locus YEL061C, strain CIN8 (second series), hits give low values
[28] = locus YER015W, strain faa2, hits give low values
[29] = locus YER016W, strain bim1, hits give low values
[30] = locus YER111C, strain swi4, hits give low values
[31] = locus YER155C, strain BEM2 (second series), hits give low values
[32] = locus YFR010W, strain ubp6, hits give low values
[33] = locus YGL167C, strain pmr1, hits give low values
[34] = locus YGL173C, strain kem1, hits give low values
[35] = locus YGL227W, strain vid30, hits give low values
[36] = locus YGL240W, strain doc1, hits give low values
[37] = locus YGL253W, strain hxk2, hits give low values
[38] = locus YHR013C, strain ard1, hits give low values
[39] = locus YHR027C, strain rpn1, hits give low values
[40] = locus YHR030C, strain SLT2, hits give low values
[41] = locus YHR079C, strain IRE1, hits give low values
[42] = locus YHR142W, strain chs7, hits give low values
[43] = locus YJL092W, strain hpr5, hits give low values
[44] = locus YJL095W, strain BCK1 (second series), hits give low values
[45] = locus YJL095W, strain BCK1, hits give low values
[46] = locus YJL115W, strain asf1, hits give low values
[47] = locus YJL129C, strain trk1, hits give low values
[48] = locus YJL154C, strain vps35, hits give low values
[49] = locus YJL164C, strain tpk1, hits give low values
[50] = locus YJL166W, strain qcr8, hits give low values
[51] = locus YJL187C, strain SWE1, hits give low values
[52] = locus YJR066W, strain TOR1, hits give low values
[53] = locus YKL160W, strain elf1, hits give low values
[54] = locus YKR026C, strain gcn3, hits give low values
[55] = locus YKR091W, strain srl3, hits give low values
[56] = locus YLL001W, strain dnm1, hits give low values
[57] = locus YLL026W, hits give low values
[58] = locus YLL041C, strain sdh2, hits give low values
[59] = locus YLR027C, strain aat2, hits give low values
[60] = locus YLR113W, strain HOG1, hits give low values
[61] = locus YLR221C, strain rsa3, hits give low values
[62] = locus YLR258W, strain gsy2, hits give low values
[63] = locus YLR262C, strain YPT6 (second series), hits give low values
[64] = locus YLR320W, strain mms22, hits give low values
[65] = locus YLR342W, strain FKS1, hits give low values
[66] = locus YLR357W, strain rsc2, hits give low values
[67] = locus YLR370C, strain arc18, hits give low values
[68] = locus YLR384C, strain iki3, hits give low values
[69] = locus YML120C, strain ndi1, hits give low values
[70] = locus YMR058W, strain fet3, hits give low values
[71] = locus YMR125W, strain sto1, hits give low values
[72] = locus YMR129W, hits give low values
[73] = locus YMR205C, strain PFK2, hits give low values
[74] = locus YMR231W, strain pep5, hits give low values
[75] = locus YNL071W, strain lat1, hits give low values
[76] = locus YNL183C, strain NPR1, hits give low values
[77] = locus YNL209W, strain ssb2, hits give low values
[78] = locus YNL248C, strain rpa49, hits give low values
[79] = locus YNL322C, strain KRE1 (second series), hits give low values
[80] = locus YNR049C, strain mso1, hits give low values
[81] = locus YOR001W, strain rrp6, hits give low values
[82] = locus YOR070C, strain gyp1, hits give low values
[83] = locus YOR080W, strain dia2, hits give low values
[84] = locus YOR083W, strain WHI5, hits give low values
[85] = locus YOR106W, strain vam3, hits give low values
[86] = locus YOR231W, strain MKK1, hits give low values
[87] = locus YOR265W, strain rbl2, hits give low values
[88] = locus YOR270C, strain vph1, hits give low values
[89] = locus YOR290C, strain snf2, hits give low values
[90] = locus YPL051W, strain arl3, hits give low values
[91] = locus YPL078C, strain atp4, hits give low values
[92] = locus YPL106C, strain sse1, hits give low values
[93] = locus YPL240C, strain hsp82, hits give low values
[94] = locus YPL256C, strain CLN2, hits give low values

Measured: normalized growth

O=c1c2cc(O)c(O)cc2oc2cc(O)c(C3O[C@H](CO)[C@H](O)[C@@H](O)[C@H]3O)c(O)c12 (stereo not given in full)
active: [36] 1.14 [resistant] | [73] 1.13 [resistant]
inactive: [1] 1.01 | [2] 1.02 | [3] 1.02 | [4] 1.03 | [5] 1.08 | [6] 1.02 | [7] 1.02 | [8] 1.03 | [9] 1.01 | [10] 1.04 | [11] 1.02 | [12] 1.02 | [13] 1.02 | [14] 1.03 | [15] 1.04 | [16] 1.02 | [17] 1.02 | [18] 1.03 | [19] 1.04 | [20] 1.11 | locus YDR195W, strain ref2 1.12 | [21] 1.04 | [22] 1.01 | [23] 1.01 | [24] 1.07 | [25] 1.02 | [26] 1.02 | [27] 1.02 | [28] 1 | [29] 1.04 | [30] 1.03 | [31] 1.12 | [32] 1.02 | [33] 1.03 | [34] 1.03 | [35] 1.04 | [37] 0.986 | [38] 1 | [39] 1.01 | [40] 0.973 | [41] 0.982 | [42] 0.945 | [43] 1.03 | [44] 1.02 | [45] 1.03 | [46] 1.01 | [47] 0.999 | [48] 1.02 | [49] 0.98 | [50] 0.993 | [51] 1.02 | [52] 0.937 | [53] 0.988 | [54] 1.02 | [55] 1.03 | [56] 1.04 | [57] 1.02 | [58] 1.01 | [59] 1.01 | [60] 1.1 | [61] 0.985 | [62] 1.06 | [63] 1.02 | [64] 1.07 | [65] 1.03 | [66] 1.01 | [67] 1.01 | [68] 1.01 | [69] 1 | [70] 1.01 | [71] 1.07 | [72] 1.02 | [74] 1.02 | [75] 1.02 | [76] 0.98 | [77] 0.986 | [78] 0.992 | [79] 1.02 | [80] 1.03 | [81] 0.981 | [82] 0.999 | [83] 1.03 | [84] 0.968 | [85] 0.887 | [86] 0.988 | [87] 1.01 | [88] 0.938 | [89] 0.995 | [90] 0.961 | [91] 0.969 | [92] 1.05 | [93] 0.997 | [94] 1

O=c1c(-c2ccc(O)cc2)coc2c(C3O[C@H](CO)[C@@H](O)[C@H](O)[C@H]3O)c(O)ccc12 (stereo not given in full)
inactive: [1] 1.01 | [2] 0.991 | [3] 0.982 | [4] 0.977 | [5] 0.957 | [6] 0.991 | [7] 0.977 | [8] 0.979 | [9] 0.985 | [10] 0.968 | [11] 0.991 | [12] 0.994 | [13] 0.973 | [14] 0.996 | [15] 0.978 | [16] 0.977 | [17] 0.978 | [18] 1 | [19] 0.995 | [20] 0.933 | locus YDR195W, strain ref2 0.951 | [21] 0.978 | [22] 0.973 | [23] 0.987 | [24] 0.876 | [25] 0.979 | [26] 0.973 | [27] 0.974 | [28] 0.993 | [29] 0.989 | [30] 0.98 | [31] 0.947 | [32] 0.977 | [33] 0.965 | [34] 0.977 | [35] 0.982 | [36] 0.957 | [37] 0.982 | [38] 0.921 | [39] 0.987 | [40] 0.957 | [41] 0.976 | [42] 1.04 | [43] 0.992 | [44] 0.987 | [45] 0.973 | [46] 0.98 | [47] 0.997 | [48] 0.972 | [49] 0.999 | [50] 0.98 | [51] 0.977 | [52] 0.898 | [53] 1.04 | [54] 0.982 | [55] 0.98 | [56] 0.99 | [57] 0.993 | [58] 0.992 | [59] 0.965 | [60] 1 | [61] 0.985 | [62] 0.982 | [63] 0.997 | [64] 0.988 | [65] 0.974 | [66] 0.957 | [67] 0.981 | [68] 0.975 | [69] 0.995 | [70] 0.969 | [71] 0.954 | [72] 0.962 | [73] 0.941 | [74] 0.985 | [75] 0.979 | [76] 0.91 | [77] 0.984 | [78] 1.03 | [79] 0.982 | [80] 0.973 | [81] 1.01 | [82] 0.983 | [83] 0.98 | [84] 1.06 | [85] 1.01 | [86] 0.96 | [87] 0.989 | [88] 0.969 | [89] 0.921 | [90] 1.01 | [91] 1.01 | [92] 0.93 | [93] 1.01 | [94] 0.979

— PubChem BioAssay AID1159580 (chemical genetic matrix, 2015)
